# The campaign covered roughly 24,000 compounds. About 180 (0.75%) were called active. Rule as the data show it: active = inhibition above about 30%; inconclusive = no clear call, values can overlap the other calls; inactive = below that. Many of the other results were omitted from the sample, so actives are more common in it than they were.
# Biological target: fMet-Leu-Phe receptor (Homo sapiens) (UniProt P21462)
# Experiment: human FPR ligands by binding competition, primary screen, cell-based, FPRL1 counter-screen, flow cytometry (AID 440);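 also: 0% = buffer wells and 100% = receptor blocker peptide wells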
# Settings: FPR-expressing cells, fluorescent ligand binding, hits give high values, concentration not given here
# Chain of fMet-Leu-Phe receptor (Homo sapiens) (P21462 whole entry, looked up): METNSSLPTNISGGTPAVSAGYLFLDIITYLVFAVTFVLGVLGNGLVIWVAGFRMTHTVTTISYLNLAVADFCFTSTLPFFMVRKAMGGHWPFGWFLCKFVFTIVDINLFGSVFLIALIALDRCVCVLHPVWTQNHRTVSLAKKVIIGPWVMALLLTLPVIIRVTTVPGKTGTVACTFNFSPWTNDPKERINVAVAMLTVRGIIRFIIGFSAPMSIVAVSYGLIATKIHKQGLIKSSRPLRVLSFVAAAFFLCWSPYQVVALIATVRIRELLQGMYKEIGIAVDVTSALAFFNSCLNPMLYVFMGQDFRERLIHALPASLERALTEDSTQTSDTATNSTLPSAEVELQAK
row,Compound,inhibition
1,COc1ccc(CCNC(=O)C2CCN(c3nn4c(=O)cc(C)nc4s3)CC2)cc1OC,-2.7% (inactive)
2,Cn1c(=O)cc(OCCCC(=O)N2CCN(c3ccccn3)CC2)c2ccccc21,-0.8% (inactive)
3,CCN(Cc1ccccc1)C(=O)CSc1nc(C)cc2c1C(=O)OC2,2% (inactive)
4,CCC(C(=O)Nc1ncccn1)(C(F)(F)F)C(F)(F)F,-1.6% (inactive)
5,Fc1ccc2nc(Nc3nc4c(s3)CCCC4)sc2c1,-14.3% (inactive)
6,O=C(Nc1ccccc1C(=O)N1CCOCC1)C1CCC(=O)N1C1CCCC1 (centres undefined),-0.6% (inactive)
7,COC(=O)CNS(=O)(=O)c1ccc(Cc2ccc(S(=O)(=O)NCC(=O)OC)cc2)cc1,-3.3% (inactive)
8,CCC(=O)N1CCN=C1SCc1ccc(F)cc1,0% (inactive)
9,O=C(C1=C(O)C(=O)N(c2ncccn2)C1c1cccs1)c1ccco1 (centres undefined),-4.1% (inactive)
10,Cc1cc(C)c(C#N)c(SCS(=O)c2ccc(C(C)(C)C)cc2)n1 (centres undefined),-4.1% (inactive)
11,N#CCCN1CCN(S(=O)(=O)c2ccc(S(=O)(=O)N3CCCC3)cc2)CC1,-3.3% (inactive)
12,Cc1cc(N2C(=O)C(=O)/C(=C(/O)c3ccccc3)C2c2cccc(Br)c2)no1 (centres undefined),-1.3% (inactive)
13,CN1CCCC(OC(=O)COc2ccc(Br)cc2)C1 (centres undefined),-3% (inactive)
14,O=C(Nc1ccc(Cl)cn1)Nc1cccs1,-2.2% (inactive)
15,O=C(CCSCCc1ccccn1)Nc1nccs1,2.6% (inactive)
16,CCCOc1ccc(C2C(C(=O)c3ccc(C)o3)=C(O)C(=O)N2CCCn2ccnc2)cc1 (centres undefined),52.8% (active)
17,COc1ccccc1N1CCN(C(=O)c2c(-c3c(Cl)cccc3Cl)noc2C)CC1,6.9% (inactive)
18,CSc1ccc(NC(=O)N2CC(C)OC(C)C2)cc1 (centres undefined),-6.4% (inactive)
19,CCC(C)(C(=O)NC1CCCC1)N(C(=O)CNC(C)=O)c1ccc(C)cc1 (centres undefined),5.8% (inactive)
20,CCOc1ccccc1C(=O)NCCCn1ccnc1,-3.4% (inactive)
21,COc1ccc(C2CC(c3ccc(Cl)cc3Cl)Nc3nc(N)nn32)cc1OC (centres undefined),6.7% (inactive)
22,O=C1CC(c2ccccc2)CC(O)=C1C=NCCN1CCOCC1 (centres undefined),9.7% (inactive)
23,COc1cc(C2C(C(=O)c3ccc(C)o3)=C(O)C(=O)N2Cc2cccnc2)ccc1O (centres undefined),40.6% (active)
24,O=C(c1cccnc1NCc1ccccc1)N1CCOCC1,-10.6% (inactive)

row,Compound,inhibition
1,Nc1nonc1-c1noc(-c2ccc(Br)o2)n1,-6.7% (inactive)
2,O=C(C1CCN(S(=O)(=O)c2cccs2)CC1)N1CCCCCC1,2.5% (inactive)
3,Cc1cc(C)nc(-n2nc(C)cc2NC(=O)c2ccc(Br)o2)n1,-6.1% (inactive)
4,COc1ccc(C(=O)Nc2nncs2)c(OC)c1,5.3% (inactive)
5,CN(C)CCCNC(=O)c1ccc2[nH]c3ccccc3c2c1,3.7% (inactive)
6,O=C(CN1C(=O)COc2ccccc21)Nc1ccc(F)cc1,4.3% (inactive)
7,O=C1C(=O)N(CCN2CCOCC2)C(c2ccccn2)/C1=C(/O)c1ccc(Cl)cc1 (centres undefined),13.6% (inactive)
8,COc1c(F)c(F)c(C(=O)O)c(Nc2ccccc2C)c1F,-4.8% (inactive)
9,O=C1c2ccccc2C(O)N1Cc1ccccc1 (centres undefined),-3.5% (inactive)
10,CCOC(=O)CSc1nc2c(c(=O)n(C)c(=O)n2C)n1Cc1ccccc1F,4.7% (inactive)
11,O=C(CSc1nnc(Cn2cnc3ccccc32)o1)c1ccccc1,1.9% (inactive)
12,N#CCCN1CCN(S(=O)(=O)c2ccc(S(=O)(=O)NC3CC3)cc2)CC1,-1.2% (inactive)
13,CCOc1ccc(/C(O)=C2/C(=O)C(=O)N(Cc3cccnc3)C2c2ccc(N(C)C)cc2)c(C)c1 (centres undefined),27.7% (inactive)
14,COC(=O)c1c(-c2ccc(C)cc2)csc1N,7% (inactive)
15,CC1=C(C)CC2C(=O)N(c3cccc4ccccc34)C(=O)C2C1 (centres undefined),-2.3% (inactive)
16,COc1cccc(Oc2ccc(N)cc2)c1,-7.2% (inactive)
17,CC(=O)c1cccc(S(=O)(=O)N2CCC(n3nnc4cc(F)ccc43)CC2)c1,9.5% (inactive)
18,CCCOc1ccc(/C(O)=C2/C(=O)C(=O)N(CCN(C)C)C2c2ccc(OC)c(OC)c2)cc1 (centres undefined),-5% (inactive)
19,Cc1ccc(C)c(S(=O)(=O)n2cnc3ccccc32)c1,-0.2% (inactive)
20,COc1ccc(OC)c(NC(=O)CCN2CCC(C)CC2)c1,-5.8% (inactive)
21,CCOc1cccc(-c2nnc3sc(COc4ccc(OC)cc4)nn23)c1,-4.8% (inactive)
22,COc1ccc(NC(=O)c2c(SC)nsc2SC)cc1,2.1% (inactive)
23,CCOc1cccc(/C(O)=C2/C(=O)C(=O)N(CCOC)C2c2ccncc2)c1 (centres undefined),4.6% (inactive)
24,O=C(c1ccccc1)c1cccn1CC(=O)N1CCN(c2ccc(F)cc2)CC1,0.2% (inactive)

row,Compound,inhibition
1,COc1ccc(/C(O)=C2/C(=O)C(=O)N(CC3CCCO3)C2c2ccc(OC)c(OC)c2)cc1 (centres undefined),0.3% (inactive)
2,Cn1cccc1Cc1nnc(SCC(=O)NCc2ccc3c(c2)OCO3)n1CCc1ccccc1,4.8% (inactive)
3,COC(=O)Nc1ccc(S(=O)(=O)N(C)CC(F)(F)C(F)F)cc1,1% (inactive)
4,Cc1nc(CNS(=O)(=O)c2cccnc2)cs1,1.9% (inactive)
5,Cc1nc(C)c(C(=O)Nc2ccc(C)c(F)c2)o1,-4.6% (inactive)
6,CCOC(=O)c1oc2ccccc2c1NC(=O)c1cccs1,-2.1% (inactive)
7,CCOC(=O)c1sc(=S)n2c1[nH]c(=O)c1ccc(C(=O)OC)cc12,35.8% (active)
8,CCOC(=O)N1CCN(C(=O)C2CC(c3ccc(F)cc3)=NO2)CC1 (centres undefined),9.4% (inactive)
9,COc1cc(C2C(C(=O)c3ccc(C)o3)=C(O)C(=O)N2CCc2ccccc2)ccc1O (centres undefined),69.9% (active)
10,CCN(CC)S(=O)(=O)N1CCC(C(=O)NC(C)CCc2ccccc2)CC1 (centres undefined),-9.4% (inactive)
11,CCC(C)(NC(=O)c1ccccn1)C(=O)NC1CCCCC1 (centres undefined),6.6% (inactive)
12,CCOC(=O)c1[nH]c2c(c1C)C(=O)CC(c1ccc(N(C)C)cc1)C2 (centres undefined),9% (inactive)
13,COc1ccc(CNC(=O)C2CCN(S(=O)(=O)N3CCOCC3)CC2)cc1,-0.9% (inactive)
14,Cc1ccc(NC(=O)CN(C)S(=O)(=O)c2cnc[nH]2)cc1C,-11.5% (inactive)
15,Cc1ccc(C2CC(=O)NC(SCC(=O)OCc3ccccc3)=C2C#N)o1 (centres undefined),0.1% (inactive)
16,CCn1ncc(Br)c1C(=O)Nc1cc(C)ccc1F,0.8% (inactive)
17,O=C(CN1CCN(S(=O)(=O)c2ccc(F)cc2)CC1)Nc1ccccc1F,5.7% (inactive)
18,O=C(Cn1nc(Cc2cccnc2)c2ccccc2c1=O)NCC1CCCO1 (centres undefined),0.4% (inactive)
19,O=c1c(-c2ccccc2)coc2c(CN3CCOCC3)c(O)ccc12,-5.5% (inactive)
20,CN1CCN(CCCNC(=O)c2cc3c(=O)oc4ccccc4c3s2)CC1,-0.9% (inactive)
21,COc1ccc2c(CC(=O)Nc3nnc(C4CC4)s3)coc2c1,-3.4% (inactive)
22,Cn1cccc1C1(C(F)(F)F)NCCNC1=O (centres undefined),1.7% (inactive)
23,Cc1cnc(C(=O)OCC(=O)Nc2ccc(Cl)cc2Cl)cn1,-2.2% (inactive)
24,O=C(OCc1ccccc1F)c1ccc2c(c1)OCCO2,3.6% (inactive)

row,Compound,inhibition
1,COc1cc(C2C(C#N)=C(C)NC3=C2C(=O)CC(C)(C)C3)ccc1O (centres undefined),4.9% (inactive)
2,O=C(Nc1ccn(Cc2ccc(F)cc2)n1)c1ccncc1,-7.7% (inactive)
3,Cc1cc(N2C(=O)C(=O)/C(=C(/O)c3ccc(Cl)cc3)C2c2cccc(Br)c2)no1 (centres undefined),3.2% (inactive)
4,Cc1onc(-c2ccccc2Cl)c1C(=O)NCCn1ccc2ccccc21,5.6% (inactive)
5,CCOc1ccc(Cn2nnc(C(=O)Nc3ccc(OC)cc3OC)c2N)cc1,-3.7% (inactive)
6,O=C(O)Cc1ccc(-c2ccccc2)cc1,3.8% (inactive)
7,CCOC(=O)N1CCC(NC(=O)Cn2cc3c(n2)CCCCC3)CC1,0% (inactive)
8,Cc1cccc(-n2nc3c(c2NC(=O)c2ccc(Br)o2)CSC3)c1C,6.4% (inactive)
9,CCCC(=O)C1=C(N(C)c2ccccc2)CC(C)(C)C(C(=O)OC)C1=O (centres undefined),1.9% (inactive)
10,O=C(Nc1cccnc1)c1noc2c1CCCCC2,-1.9% (inactive)
11,OCc1n[nH]c(CO)n1,1.3% (inactive)
12,CC(=O)C1=C(O)C(=O)N(c2ccc(S(N)(=O)=O)cc2)C1c1ccccc1F (centres undefined),-10.4% (inactive)
13,CCC1Oc2ccc(Cl)cc2N(CC(=O)O)C1=O (centres undefined),4.3% (inactive)
14,CCOc1ccc(OCC)c(NC(=O)CN(C)S(=O)(=O)c2cccc3nsnc23)c1,-0.8% (inactive)
15,CN(C)S(=O)(=O)c1ccc(Oc2ccc(S(=O)(=O)N(C)C)cc2)cc1,-1.8% (inactive)
16,O=C(C1=C(O)C(=O)N(Cc2ccccc2)C1c1ccco1)c1ccco1 (centres undefined),43.1% (active)
17,O=C(Cn1c(=O)n(Cc2ccco2)c(=O)c2ccccc21)NCC1CCCO1 (centres undefined),5.8% (inactive)
18,Nc1ccc(-n2nncc2-c2ccco2)cc1,3% (inactive)
19,CCOC(=O)N1CCN(C(=O)CSc2nnc(-c3c[nH]c4ccccc34)n2CCOC)CC1,8.4% (inactive)
20,COc1cccc(N2C(=O)CC(N3CCN(S(=O)(=O)c4ccccc4)CC3)C2=O)c1 (centres undefined),-0.8% (inactive)
21,CCOC(=O)c1c(C)c(C(=O)NCCc2ccc(S(N)(=O)=O)cc2)c(C)n1CC,-11.9% (inactive)
22,O=C(Nc1nccs1)C1CCCN1S(=O)(=O)c1cccc2cccnc12 (centres undefined),-4.6% (inactive)

# Reference: PubChem BioAssay AID440 (NMMLSC, 2006)
